Holding throughout (test): DAPPL (digital affinity profiling via proximity ligation, sequencing); 10 mM Tris-HCl pH 7.5, 50 mM NaCl, 1 mM DTT, 4% glycerol, room temperature, 30 min; GST-TFs on glutathione beads, 16-mer random dsDNA library, 0.1% formaldehyde crosslink after washing; high values mean tight binding
Experiment [1] deals with T1, FEV (Homo sapiens, UniProt Q99581 1-238).
T1 sequence: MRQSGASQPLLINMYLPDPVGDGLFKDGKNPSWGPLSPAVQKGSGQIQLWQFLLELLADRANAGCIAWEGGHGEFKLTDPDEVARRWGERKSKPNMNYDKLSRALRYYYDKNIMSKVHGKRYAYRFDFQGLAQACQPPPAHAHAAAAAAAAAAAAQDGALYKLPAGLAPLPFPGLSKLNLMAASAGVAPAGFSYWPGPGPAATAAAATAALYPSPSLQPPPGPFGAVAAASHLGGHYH
The following applies: protein: recombinant; tags: N-terminal GST; dsDNA, one strand shown. The method in brief:
(§1)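 Beads coated with glutathione captured GST-fused human transcription factors that had been expressed in yeast, and the factors were then given DNA barcodes and pooled with a tag-only sample. The pools were incubated with 200 nmole of a random double-stranded 16-mer DNA library in Tris/NaCl/DTT/glycerol buffer for 30 min at room temperature, washed, crosslinked with 0.1% formaldehyde and proximity-ligated with BsaI/T4 ligase at 37 °C for 1 h. PCR amplification and Illumina NextSeq500 sequencing came last. Binding signal is each hexamer's read frequency for a factor divided by its frequency for the tag-only sample.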

The target of experiment [2] is ETV5 (Homo sapiens, UniProt P41161 1-510). The note with it: protein: recombinant; tags: N-terminal GST; dsDNA, one strand shown. The essentials: as §1
Experiment [3] addresses HSF1 (Homo sapiens, UniProt Q00613 1-529). The following applies: protein: recombinant; tags: N-terminal GST; chain copies: 3; dsDNA, one strand shown. The method in brief: as §1
The target in experiment [4] is T2, SPIC (Homo sapiens, UniProt Q8N5J4 1-248).
T2 sequence: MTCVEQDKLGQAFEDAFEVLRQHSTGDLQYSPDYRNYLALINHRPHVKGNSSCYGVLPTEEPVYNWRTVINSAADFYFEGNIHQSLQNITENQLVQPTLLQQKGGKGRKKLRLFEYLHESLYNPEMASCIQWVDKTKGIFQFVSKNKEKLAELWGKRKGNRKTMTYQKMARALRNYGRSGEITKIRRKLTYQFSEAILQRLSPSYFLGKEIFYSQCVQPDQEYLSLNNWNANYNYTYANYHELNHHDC
The following applies: protein: recombinant; tags: N-terminal GST; dsDNA, one strand shown. The method in brief:
as §1

Experiment [5] concerns the target ELF4 (Homo sapiens, UniProt Q99607 1-663). The following applies: protein: recombinant; tags: N-terminal GST; dsDNA, one strand shown. The essentials:
as §1

Experiment [6] deals with T3, ELK4 (Homo sapiens, UniProt P28324-2 1-405).
T3 sequence: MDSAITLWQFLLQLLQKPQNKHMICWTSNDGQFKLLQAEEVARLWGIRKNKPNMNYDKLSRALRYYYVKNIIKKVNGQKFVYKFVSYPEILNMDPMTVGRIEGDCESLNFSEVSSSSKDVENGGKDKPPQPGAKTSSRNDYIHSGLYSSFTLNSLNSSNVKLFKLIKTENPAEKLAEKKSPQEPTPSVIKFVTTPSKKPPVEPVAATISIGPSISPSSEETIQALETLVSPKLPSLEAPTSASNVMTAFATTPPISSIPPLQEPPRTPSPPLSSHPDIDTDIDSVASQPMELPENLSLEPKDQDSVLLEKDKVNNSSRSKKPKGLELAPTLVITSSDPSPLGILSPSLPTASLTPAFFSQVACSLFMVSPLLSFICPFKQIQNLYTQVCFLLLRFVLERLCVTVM
The note with it: protein: recombinant; tags: N-terminal GST; dsDNA, one strand shown. The essentials:
as §1

For experiment [7], the target named is T4, ETV2 (Homo sapiens, UniProt O00321 1-342).
T4 sequence: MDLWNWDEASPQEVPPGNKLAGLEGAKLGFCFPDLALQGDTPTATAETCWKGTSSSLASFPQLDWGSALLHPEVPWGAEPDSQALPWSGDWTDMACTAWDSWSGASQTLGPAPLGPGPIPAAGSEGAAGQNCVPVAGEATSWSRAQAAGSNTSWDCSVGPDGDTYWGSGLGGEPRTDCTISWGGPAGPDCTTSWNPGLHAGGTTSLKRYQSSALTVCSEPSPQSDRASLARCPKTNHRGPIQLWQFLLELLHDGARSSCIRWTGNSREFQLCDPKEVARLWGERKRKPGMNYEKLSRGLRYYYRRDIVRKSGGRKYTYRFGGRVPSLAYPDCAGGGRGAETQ
The following applies: protein: recombinant; tags: N-terminal GST; dsDNA, one strand shown. The essentials: as §1

Experiment [8] has as its target T5, ELF3 (Homo sapiens, UniProt P78545 1-371).
T5 sequence: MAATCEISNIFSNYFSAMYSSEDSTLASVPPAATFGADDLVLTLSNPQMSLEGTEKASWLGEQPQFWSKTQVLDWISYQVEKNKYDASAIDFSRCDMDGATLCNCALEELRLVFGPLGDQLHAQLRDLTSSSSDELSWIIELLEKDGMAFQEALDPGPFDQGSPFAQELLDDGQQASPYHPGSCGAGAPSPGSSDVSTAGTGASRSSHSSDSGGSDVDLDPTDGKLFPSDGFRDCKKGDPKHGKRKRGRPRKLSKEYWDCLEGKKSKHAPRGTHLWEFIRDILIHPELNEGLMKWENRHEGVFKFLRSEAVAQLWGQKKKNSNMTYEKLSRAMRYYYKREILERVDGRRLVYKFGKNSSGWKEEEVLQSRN
The note with it: protein: recombinant; tags: N-terminal GST; dsDNA, one strand shown. The essentials:
as §1

Experiment [9] addresses CRX (Homo sapiens, UniProt O43186 1-299). The following applies: protein: recombinant; tags: N-terminal GST; dsDNA, one strand shown. The essentials:
as §1

The target in experiment [10] is ETV1 (Homo sapiens, UniProt P50549 1-477). The note with it: protein: recombinant; tags: N-terminal GST; dsDNA, one strand shown. The essentials:
as §1

In experiment [11] the target is T6, ERF (Homo sapiens, UniProt P50548 1-548).
T6 sequence: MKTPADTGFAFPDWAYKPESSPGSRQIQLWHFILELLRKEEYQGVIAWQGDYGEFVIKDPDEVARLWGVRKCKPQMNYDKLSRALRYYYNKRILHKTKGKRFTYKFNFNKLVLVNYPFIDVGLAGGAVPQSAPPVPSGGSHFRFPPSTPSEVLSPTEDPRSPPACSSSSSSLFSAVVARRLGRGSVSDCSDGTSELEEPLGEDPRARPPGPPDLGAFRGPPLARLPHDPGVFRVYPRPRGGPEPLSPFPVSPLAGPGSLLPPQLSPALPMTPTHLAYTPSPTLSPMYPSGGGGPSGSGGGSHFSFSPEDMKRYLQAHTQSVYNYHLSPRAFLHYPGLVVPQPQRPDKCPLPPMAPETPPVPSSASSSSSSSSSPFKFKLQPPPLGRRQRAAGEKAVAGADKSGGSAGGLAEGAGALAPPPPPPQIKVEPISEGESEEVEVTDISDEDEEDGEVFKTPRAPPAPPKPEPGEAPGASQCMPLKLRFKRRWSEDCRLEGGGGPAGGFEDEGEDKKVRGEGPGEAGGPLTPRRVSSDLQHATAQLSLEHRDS
The following applies: protein: recombinant; tags: N-terminal GST; dsDNA, one strand shown. The essentials:
as §1

Experiment [12] has as its target T7, ETV3L (Homo sapiens, UniProt Q6ZN32 1-361).
T7 sequence: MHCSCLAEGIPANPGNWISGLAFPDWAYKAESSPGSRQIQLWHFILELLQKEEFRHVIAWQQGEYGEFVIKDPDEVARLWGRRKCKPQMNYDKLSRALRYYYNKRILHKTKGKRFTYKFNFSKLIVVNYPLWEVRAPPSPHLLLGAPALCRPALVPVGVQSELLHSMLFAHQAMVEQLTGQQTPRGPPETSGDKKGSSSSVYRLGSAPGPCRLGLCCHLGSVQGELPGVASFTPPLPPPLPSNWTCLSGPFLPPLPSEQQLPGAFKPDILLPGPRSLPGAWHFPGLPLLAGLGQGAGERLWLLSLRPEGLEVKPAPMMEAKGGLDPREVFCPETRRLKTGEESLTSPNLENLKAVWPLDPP
The note with it: protein: recombinant; tags: N-terminal GST; dsDNA, one strand shown. The method in brief: as §1

The target in experiment [13] is T8, ETS2 (Homo sapiens, UniProt P15036 1-469).
T8 sequence: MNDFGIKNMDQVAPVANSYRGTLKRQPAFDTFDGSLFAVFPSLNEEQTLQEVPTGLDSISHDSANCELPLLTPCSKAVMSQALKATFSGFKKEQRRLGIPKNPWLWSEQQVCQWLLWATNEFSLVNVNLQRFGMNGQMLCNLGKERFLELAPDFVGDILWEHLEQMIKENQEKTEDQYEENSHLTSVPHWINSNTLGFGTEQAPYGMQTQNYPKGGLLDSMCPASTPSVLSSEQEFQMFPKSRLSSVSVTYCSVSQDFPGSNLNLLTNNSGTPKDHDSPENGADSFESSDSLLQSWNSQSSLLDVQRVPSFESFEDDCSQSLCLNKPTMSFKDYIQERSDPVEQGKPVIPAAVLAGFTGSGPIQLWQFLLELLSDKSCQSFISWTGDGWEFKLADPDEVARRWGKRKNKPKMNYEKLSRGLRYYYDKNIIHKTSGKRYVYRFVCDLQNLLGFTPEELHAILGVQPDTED
The note with it: protein: recombinant; tags: N-terminal GST; dsDNA, one strand shown. The essentials: as §1

For experiment [14], the target named is T9, SPDEF (Homo sapiens, UniProt O95238 1-335).
T9 sequence: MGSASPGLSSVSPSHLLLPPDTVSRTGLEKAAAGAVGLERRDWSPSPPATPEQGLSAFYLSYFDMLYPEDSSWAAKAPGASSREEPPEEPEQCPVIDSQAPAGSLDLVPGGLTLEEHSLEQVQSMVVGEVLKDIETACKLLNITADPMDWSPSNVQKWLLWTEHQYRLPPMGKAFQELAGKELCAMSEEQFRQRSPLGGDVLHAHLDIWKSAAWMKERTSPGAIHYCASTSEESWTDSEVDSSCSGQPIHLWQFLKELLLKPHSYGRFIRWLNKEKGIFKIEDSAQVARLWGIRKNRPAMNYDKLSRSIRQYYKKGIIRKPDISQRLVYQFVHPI
The following applies: protein: recombinant; tags: N-terminal GST; dsDNA, one strand shown. The essentials:
as §1

Experiment [15] addresses T10, ETV7 (Homo sapiens, UniProt Q9Y603 1-341).
T10 sequence: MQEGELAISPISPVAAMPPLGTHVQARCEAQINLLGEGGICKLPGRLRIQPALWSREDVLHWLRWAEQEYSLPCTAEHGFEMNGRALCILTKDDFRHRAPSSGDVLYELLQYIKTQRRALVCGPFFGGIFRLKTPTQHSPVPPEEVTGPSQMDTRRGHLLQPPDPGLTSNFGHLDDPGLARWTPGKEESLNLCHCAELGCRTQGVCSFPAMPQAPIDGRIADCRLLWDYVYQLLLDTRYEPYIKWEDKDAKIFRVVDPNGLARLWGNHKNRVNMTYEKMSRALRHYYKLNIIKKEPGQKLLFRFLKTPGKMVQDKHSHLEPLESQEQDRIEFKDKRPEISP
The following applies: protein: recombinant; tags: N-terminal GST; dsDNA, one strand shown. The method in brief:
as §1

Experiment [16] has as its target T11, ELF5 (Homo sapiens, UniProt Q9UKW6-2 1-255).
T11 sequence: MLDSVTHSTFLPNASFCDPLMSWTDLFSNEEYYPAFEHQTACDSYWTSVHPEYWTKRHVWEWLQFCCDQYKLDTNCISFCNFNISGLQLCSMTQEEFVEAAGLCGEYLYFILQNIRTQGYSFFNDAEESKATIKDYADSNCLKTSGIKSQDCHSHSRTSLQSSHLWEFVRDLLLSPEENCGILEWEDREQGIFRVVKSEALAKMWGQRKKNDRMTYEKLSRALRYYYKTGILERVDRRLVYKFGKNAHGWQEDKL
The note with it: protein: recombinant; tags: N-terminal GST; dsDNA, one strand shown. The essentials: as §1

Experiment [17] has as its target T12, ETV3 (Homo sapiens, UniProt P41162-2 1-143).
T12 sequence: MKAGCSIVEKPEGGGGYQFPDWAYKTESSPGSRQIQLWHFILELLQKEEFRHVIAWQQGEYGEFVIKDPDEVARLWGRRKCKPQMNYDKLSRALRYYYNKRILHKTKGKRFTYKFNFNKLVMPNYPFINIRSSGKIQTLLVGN
The note with it: protein: recombinant; tags: N-terminal GST; dsDNA, one strand shown. The essentials:
as §1

Experiment [18] has as its target ETV6 (Homo sapiens, UniProt P41212 1-452). The following applies: protein: recombinant; tags: N-terminal GST; dsDNA, one strand shown. The essentials:
as §1

Drawing on publication PMC7862700, “An all-to-all approach to the identification of sequence-specific readers for epigenetic DNA modifications on cytosine”, this text covers binding signal for one sequence.

ELF4, sequence (Q99607 whole entry): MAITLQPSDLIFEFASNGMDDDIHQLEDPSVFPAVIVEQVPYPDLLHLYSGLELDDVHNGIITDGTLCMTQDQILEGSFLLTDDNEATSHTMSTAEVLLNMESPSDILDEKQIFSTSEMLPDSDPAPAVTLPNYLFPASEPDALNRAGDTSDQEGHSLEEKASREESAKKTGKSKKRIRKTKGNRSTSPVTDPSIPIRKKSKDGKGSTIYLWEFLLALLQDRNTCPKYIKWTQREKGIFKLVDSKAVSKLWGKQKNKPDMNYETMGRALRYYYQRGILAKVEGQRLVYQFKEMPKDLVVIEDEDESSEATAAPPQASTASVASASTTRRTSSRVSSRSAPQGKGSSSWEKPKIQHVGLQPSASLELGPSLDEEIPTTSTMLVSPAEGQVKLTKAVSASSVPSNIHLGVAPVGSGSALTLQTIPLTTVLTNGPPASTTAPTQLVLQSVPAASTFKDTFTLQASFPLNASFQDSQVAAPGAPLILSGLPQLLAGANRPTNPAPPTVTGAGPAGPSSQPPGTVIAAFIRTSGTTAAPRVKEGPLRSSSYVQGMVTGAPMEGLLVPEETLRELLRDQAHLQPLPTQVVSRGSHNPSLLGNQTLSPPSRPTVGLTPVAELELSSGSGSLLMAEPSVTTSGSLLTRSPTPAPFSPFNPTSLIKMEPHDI
HSF1, sequence (Q00613 whole entry): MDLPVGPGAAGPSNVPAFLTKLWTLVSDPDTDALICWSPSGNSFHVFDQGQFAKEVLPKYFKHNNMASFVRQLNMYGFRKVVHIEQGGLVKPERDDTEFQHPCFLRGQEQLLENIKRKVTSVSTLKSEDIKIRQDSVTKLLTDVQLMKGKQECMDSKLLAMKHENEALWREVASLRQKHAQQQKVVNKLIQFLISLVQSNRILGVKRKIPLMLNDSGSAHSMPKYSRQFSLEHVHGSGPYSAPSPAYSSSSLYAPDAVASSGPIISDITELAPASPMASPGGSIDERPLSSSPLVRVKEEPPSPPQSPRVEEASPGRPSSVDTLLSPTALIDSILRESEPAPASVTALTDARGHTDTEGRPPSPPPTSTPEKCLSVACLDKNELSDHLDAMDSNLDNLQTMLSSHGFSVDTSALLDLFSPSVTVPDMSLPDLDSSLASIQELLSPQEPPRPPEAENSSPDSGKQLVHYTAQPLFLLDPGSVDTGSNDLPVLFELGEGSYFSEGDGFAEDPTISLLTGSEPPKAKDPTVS
ETV1, sequence (P50549 whole entry): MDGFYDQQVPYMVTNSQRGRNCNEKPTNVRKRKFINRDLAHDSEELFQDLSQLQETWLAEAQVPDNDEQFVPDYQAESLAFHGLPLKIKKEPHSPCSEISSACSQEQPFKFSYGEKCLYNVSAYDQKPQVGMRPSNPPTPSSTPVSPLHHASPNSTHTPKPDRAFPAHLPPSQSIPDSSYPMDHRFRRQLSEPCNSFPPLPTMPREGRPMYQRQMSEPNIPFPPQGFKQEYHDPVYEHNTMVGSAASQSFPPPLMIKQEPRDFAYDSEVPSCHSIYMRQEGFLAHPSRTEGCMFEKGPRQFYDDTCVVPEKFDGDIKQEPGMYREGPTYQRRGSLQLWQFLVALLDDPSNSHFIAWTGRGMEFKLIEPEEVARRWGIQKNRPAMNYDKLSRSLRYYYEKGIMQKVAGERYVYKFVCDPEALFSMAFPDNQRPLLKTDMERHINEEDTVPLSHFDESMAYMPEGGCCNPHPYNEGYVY
ETV5, sequence (P41161 whole entry): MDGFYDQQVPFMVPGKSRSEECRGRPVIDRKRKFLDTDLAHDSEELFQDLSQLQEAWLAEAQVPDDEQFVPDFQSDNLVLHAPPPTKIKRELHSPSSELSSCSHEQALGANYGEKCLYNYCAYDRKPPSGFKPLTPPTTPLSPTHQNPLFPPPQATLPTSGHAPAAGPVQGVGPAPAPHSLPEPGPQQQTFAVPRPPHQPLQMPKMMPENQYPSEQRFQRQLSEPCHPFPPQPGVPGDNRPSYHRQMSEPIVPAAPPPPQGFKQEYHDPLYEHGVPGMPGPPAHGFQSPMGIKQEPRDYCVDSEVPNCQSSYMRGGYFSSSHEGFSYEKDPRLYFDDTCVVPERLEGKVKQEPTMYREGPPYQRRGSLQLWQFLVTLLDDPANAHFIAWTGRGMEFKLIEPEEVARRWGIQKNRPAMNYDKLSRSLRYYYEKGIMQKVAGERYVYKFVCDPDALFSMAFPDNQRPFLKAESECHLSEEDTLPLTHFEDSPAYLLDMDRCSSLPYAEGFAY
ETV6, sequence (P41212 whole entry): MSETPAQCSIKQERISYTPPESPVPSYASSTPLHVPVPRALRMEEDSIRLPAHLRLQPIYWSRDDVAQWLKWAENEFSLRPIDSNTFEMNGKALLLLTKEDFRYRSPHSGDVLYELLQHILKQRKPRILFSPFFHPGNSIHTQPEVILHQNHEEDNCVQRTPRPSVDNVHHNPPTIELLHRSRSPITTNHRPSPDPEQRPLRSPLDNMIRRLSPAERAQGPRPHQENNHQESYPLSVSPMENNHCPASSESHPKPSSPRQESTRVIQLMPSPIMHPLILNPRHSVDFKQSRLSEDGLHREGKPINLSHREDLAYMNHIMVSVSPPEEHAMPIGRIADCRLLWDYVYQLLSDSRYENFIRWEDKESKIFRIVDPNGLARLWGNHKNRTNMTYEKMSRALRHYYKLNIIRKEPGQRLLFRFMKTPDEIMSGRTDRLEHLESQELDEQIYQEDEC
CRX, sequence (O43186 whole entry): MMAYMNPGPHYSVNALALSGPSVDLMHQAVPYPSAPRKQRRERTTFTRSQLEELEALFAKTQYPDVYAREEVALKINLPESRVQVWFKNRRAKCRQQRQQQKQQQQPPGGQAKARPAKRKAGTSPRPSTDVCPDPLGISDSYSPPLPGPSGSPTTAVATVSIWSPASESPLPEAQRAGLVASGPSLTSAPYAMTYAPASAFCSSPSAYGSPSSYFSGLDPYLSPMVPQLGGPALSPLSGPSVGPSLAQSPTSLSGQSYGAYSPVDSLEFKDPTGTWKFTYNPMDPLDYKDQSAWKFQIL

On to GTTCTA, for which the binding signal in experiment [1] is 1.26 fold enrichment (6-mer frequency, TF over GST control); in experiment [2], 1.18 fold enrichment (6-mer frequency, TF over GST control); in [3], 2.94 fold enrichment (6-mer frequency, TF over GST control); in experiment [4] it was 1.37 fold enrichment (6-mer frequency, TF over GST control); in experiment [5], 1.31 fold enrichment (6-mer frequency, TF over GST control); in experiment [6], 1.2 fold enrichment (6-mer frequency, TF over GST control). The binding signal in [7] was 1.17 fold enrichment (6-mer frequency, TF over GST control); in [8], 1.27 fold enrichment (6-mer frequency, TF over GST control); in experiment [9], 1.59 fold enrichment (6-mer frequency, TF over GST control); in [10], 1.11 fold enrichment (6-mer frequency, TF over GST control); in experiment [11], 1.27 fold enrichment (6-mer frequency, TF over GST control); in experiment [12] it was 1.2 fold enrichment (6-mer frequency, TF over GST control). Also, the binding signal in experiment [13] is 1.25 fold enrichment (6-mer frequency, TF over GST control); in experiment [14], 1.19 fold enrichment (6-mer frequency, TF over GST control); in experiment [15] it was 1.2 fold enrichment (6-mer frequency, TF over GST control); in experiment [16], 1.23 fold enrichment (6-mer frequency, TF over GST control); in experiment [17], 1.19 fold enrichment (6-mer frequency, TF over GST control); in experiment [18] it was 1.24 fold enrichment (6-mer frequency, TF over GST control).
